# Results: PubChem BioAssay (EPA / NIEHS)
# Results filed as inconclusive are left out. The source made the active and inactive calls. The calls were made as follows: active = hit-call score of the fitted dose curve at least 0.9, where 1 is the maximum; inconclusive = response in the unintended direction; inactive = score below 0.9.
# Columns and labels:
# [1] = TOX21_p53_BLA_p2_viability: Viability Assessment in the Tox21 HCT-116 p53 Agonism Beta-lactamase Assay, Phase 2 (AID 2283591);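 also: actives lower the ATP signal meaning cytotoxicity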
# How it was run: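 Cytotoxicity readout: CellTiter-Glo ATP luminescence, 30 min at room temperature, after the beta-lactamase read. Cells were HCT116 exposed 16 h at 37C to compounds pin-transferred at 217-fold dilution from DMSO stocks.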
# [2] = target: Cellular tumor antigen p53 (Homo sapiens) (UniProt P04637); experiment: TOX21_p53_BLA_p2_ratio: Tox21 HCT-116 p53 Agonism Beta-lactamase Assay, Ratio, Phase 2 (AID 2283592)
# Sequence of Cellular tumor antigen p53 (Homo sapiens) (P04637 whole entry, looked up): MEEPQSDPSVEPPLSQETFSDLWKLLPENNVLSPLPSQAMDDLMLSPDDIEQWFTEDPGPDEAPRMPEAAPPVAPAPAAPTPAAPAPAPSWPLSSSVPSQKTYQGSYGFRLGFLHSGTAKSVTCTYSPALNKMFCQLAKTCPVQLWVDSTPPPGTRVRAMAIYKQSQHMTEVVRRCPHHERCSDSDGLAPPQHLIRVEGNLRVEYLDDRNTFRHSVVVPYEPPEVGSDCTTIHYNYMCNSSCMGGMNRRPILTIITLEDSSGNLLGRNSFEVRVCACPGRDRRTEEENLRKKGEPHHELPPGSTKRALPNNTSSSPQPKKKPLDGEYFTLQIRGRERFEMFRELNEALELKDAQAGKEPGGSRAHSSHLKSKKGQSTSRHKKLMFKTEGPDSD
# How it was run: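 An inducible beta-lactamase reporter in HCT116 cells signals p53 pathway activation. After 16 h chemical exposure at 37C, cells load CCF4-AM substrate for 2 h at room temperature; activity is the cleaved/uncleaved emission ratio relative to DMSO.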
# [3] = TOX21_p53_BLA_p3_viability: Viability Assessment in the Tox21 HCT-116 p53 Agonism Beta-lactamase Assay, Phase 3 (AID 2283593);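 also: cells exposed to compound for 16 h before reading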
# How it was run: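 Cellular ATP was quantified by CellTiter-Glo luminescence, read after 30 min at room temperature. Beforehand, HCT116 cells (4000/well) received compound 5 h post-seeding, 217-fold diluted from DMSO, then incubated 16 h at 37C.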
# [4] = target: Cellular tumor antigen p53 (Homo sapiens) (UniProt P04637); experiment: TOX21_p53_BLA_p5_ratio: Tox21 HCT-116 p53 Agonism Beta-lactamase Assay, Ratio, Phase 5 (AID 2283599)
# How it was run: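 Beta-lactamase reporter ratio (blue 460 nm over green 530 nm, 405 nm excitation) after 2 h CCF4-AM loading, in HCT-116 cells exposed 16 h at 37 C to compounds pinned at 217-fold dilution. Increases relative to DMSO baseline scored.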
# [5] = target: Cellular tumor antigen p53 (Homo sapiens) (UniProt P04637); experiment: TOX21_p53_BLA_p4_ratio: Tox21 HCT-116 p53 Agonism Beta-lactamase Assay, Ratio, Phase 4 (AID 2283601)
# How it was run: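 Signal is the blue/green (460nm/530nm) ratio of cleaved versus uncleaved CCF4-AM substrate, read after 2 h substrate loading. Cells were HCT116 carrying the p53-responsive beta-lactamase reporter, dosed 16 h at 37C, 5% CO2; CellTiter-Glo measured in parallel.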
# [6] = TOX21_p53_BLA_p5_viability: Viability Assessment in the Tox21 HCT-116 p53 Agonism Beta-lactamase Assay, Phase 5 (AID 2283600)
# How it was run: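 Counter-readout for cytotoxicity: ATP-dependent luminescence from CellTiter-Glo, read in the beta-lactamase wells after 30 min at RT, following a 16 h compound exposure at 37C.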
# [7] = TOX21_p53_BLA_p4_viability: Viability Assessment in the Tox21 HCT-116 p53 Agonism Beta-lactamase Assay, Phase 4 (AID 2283597);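 also: hits lower the luminescence signal meaning cytotoxicity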
# How it was run: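 Compound exposure of HCT116 cells lasts 16 h at 37C, 5% CO2, with DMSO stocks diluted 217-fold. Cellular ATP is then quantified by CellTiter-Glo luminescence after 30 min at room temperature.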
# [8] = ACEA_ER_AUC_viability: ACEA Biosciences xCELLigence Real-Time Cell Analysis on Estrogen Receptor Agonism for Viability (AID 2283782);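 also: continuous compound exposure with impedance area under curve over 80 h; hit means loss of impedance signal meaning reduced cell growth or viability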
# How it was run: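 T-47D; phenol red-free RPMI1640 + 10% CS-FBS; 8 conc., 1:4 serial, max 100 uM final, ≤0.5% DMSO; n = 2; continuous exposure; impedance monitored to 80 h post-dose; AUC vs DMSO.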
# [9] = target: Cellular tumor antigen p53 (Homo sapiens) (UniProt P04637); experiment: TOX21_p53_BLA_p3_ratio: Tox21 HCT-116 p53 Agonism Beta-lactamase Assay, Ratio, Phase 3 (AID 2283596)
# How it was run: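 HCT116 p53-bla cells (4000/well) given compound in DMSO (217-fold dilution) after 5 h, incubated 16 h at 37C. CCF4-AM substrate 2 h at room temperature; 460/530 nm emission ratio, gain fitted against DMSO.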
structure (smiles),measurement,setting,value
CC1(C)CCC(NC(=O)[C@@H](N)CCC(=O)O)CC1,outcome,[1],inactive
same,outcome,[2],inactive
same,outcome,[3],inactive
same,outcome,[4],inactive
same,outcome,[5],inactive
CC(C)Cc1ccc([C@@H](C)C(=O)NS(C)(=O)=O)cc1,outcome,[1],inactive
same,outcome,[2],inactive
same,outcome,[3],inactive
same,outcome,[4],inactive
same,outcome,[6],inactive
CC1(C)C(O)C(C)(C)C1O (stereo not drawn),outcome,[1],inactive
same,outcome,[2],inactive
same,outcome,[3],inactive
same,outcome,[4],inactive
same,outcome,[6],inactive
same,outcome,[5],inactive
Cc1cc(-c2ccccc2)nnc1NCCN1CCOCC1,outcome,[1],inactive
same,outcome,[2],inactive
same,outcome,[3],inactive
same,outcome,[4],inactive
CO[Si](OC)(OC)OC,outcome,[1],inactive
same,outcome,[2],inactive
same,outcome,[3],inactive
same,outcome,[4],inactive
CC(C)(C)OC=O,outcome,[1],inactive
same,outcome,[2],inactive
same,outcome,[3],inactive
same,outcome,[4],inactive
same,outcome,[6],inactive
same,outcome,[5],inactive
Cn1c(=O)c2[nH]c(Br)nc2n(C)c1=O,outcome,[1],inactive
same,outcome,[2],inactive
same,outcome,[3],inactive
same,outcome,[4],inactive
same,outcome,[6],inactive
same,outcome,[5],inactive
CCCCCCCCCCCCOC(=O)c1ccc(O)cc1,outcome,[1],inactive
same,outcome,[2],inactive
same,outcome,[3],inactive
same,outcome,[4],inactive
same,outcome,[6],inactive
same,outcome,[5],inactive
CCN(CC)S(=O)(=O)c1ccc(C(=O)O)cc1,outcome,[1],inactive
same,outcome,[2],inactive
same,outcome,[3],inactive
same,outcome,[4],inactive
CN(C(=O)CO)c1c(I)c(C(=O)NCC(O)CO)c(I)c(C(=O)NCC(O)CO)c1I (stereo not drawn),outcome,[1],inactive
same,outcome,[2],inactive
same,outcome,[3],inactive
same,outcome,[7],inactive
same,outcome,[6],inactive
same,outcome,[5],inactive
CCCOCCOCCO,outcome,[1],inactive
same,outcome,[2],inactive
same,outcome,[3],inactive
same,outcome,[4],inactive
same,outcome,[5],inactive
O=C1OC2(c3ccc(O)cc3Oc3cc(O)ccc32)c2ccc(N=C=S)cc21,outcome,[1],inactive
same,outcome,[2],inactive
same,outcome,[3],inactive
same,outcome,[7],inactive
same,outcome,[6],inactive
same,outcome,[5],inactive
CCCCCCCCCCCCCCCCCCOP(=O)([O-])OC1CC[N+](C)(C)CC1,outcome,[1],inactive
same,outcome,[2],inactive
same,outcome,[3],inactive
same,outcome,[4],inactive
same,outcome,[5],inactive
CNCCS(=O)(=O)O,outcome,[1],inactive
same,outcome,[2],inactive
same,outcome,[3],inactive
same,outcome,[4],inactive
same,outcome,[6],inactive
same,outcome,[5],inactive
O=C(O)CSCC(=O)NC1CCSC1=O (stereo not drawn),outcome,[1],inactive
same,outcome,[2],inactive
same,outcome,[3],inactive
same,outcome,[4],inactive
Cc1cc(C)c(NC(=O)CN(CC(=O)O)CC(=O)O)c(C)c1Br,outcome,[1],inactive
same,outcome,[2],inactive
same,outcome,[3],inactive
same,outcome,[4],inactive
same,outcome,[6],inactive
same,outcome,[5],inactive
CNCCC=C1c2ccccc2CCc2ccccc21,outcome,[1],inactive
same,outcome,[2],inactive
same,outcome,[3],inactive
same,AC50,[7],35.8 µM (active)
same,outcome,[6],inactive
same,outcome,[5],inactive
CCC(=O)C=CC1C(C)=CCCC1(C)C (stereo not drawn),outcome,[1],inactive
same,outcome,[2],inactive
same,outcome,[3],inactive
same,outcome,[4],inactive
same,outcome,[6],inactive
O=C(O)c1ccccc1S,outcome,[1],inactive
same,outcome,[2],inactive
same,outcome,[3],inactive
same,outcome,[4],inactive
C=C(C)C(=O)OCCNC(C)(C)C,outcome,[1],inactive
same,outcome,[2],inactive
same,outcome,[3],inactive
same,outcome,[7],inactive
same,outcome,[6],inactive
same,outcome,[8],inactive
O=C(OCCO)c1ccccc1O,outcome,[1],inactive
same,outcome,[2],inactive
same,outcome,[3],inactive
same,outcome,[7],inactive
same,outcome,[5],inactive
Nc1ccc2ccccc2c1S(=O)(=O)O,outcome,[1],inactive
same,outcome,[2],inactive
same,outcome,[3],inactive
same,outcome,[4],inactive
same,outcome,[6],inactive
same,outcome,[5],inactive
Cl[Si](Cl)(c1ccccc1)c1ccccc1,outcome,[1],inactive
same,outcome,[2],inactive
same,outcome,[3],inactive
same,outcome,[6],inactive
CCC(=O)OCC(=O)[C@@]1(OC(=O)CC)[C@H](C)C[C@H]2[C@H]3[C@H]([C@@H](O)C[C@@]21C)[C@@]1(C)C=CC(=O)C=C1C[C@H]3Cl,outcome,[1],inactive
same,outcome,[2],inactive
same,outcome,[3],inactive
same,outcome,[4],inactive
same,outcome,[6],inactive
same,outcome,[5],inactive
CN1C(=O)CC(C)(c2ccccc2)C1=O (stereo not drawn),outcome,[1],inactive
same,outcome,[2],inactive
same,outcome,[3],inactive
same,outcome,[4],inactive
same,outcome,[5],inactive
O=C(NCCNCC(O)COc1ccc(O)cc1)N1CCOCC1 (stereo not drawn),outcome,[1],inactive
same,outcome,[2],inactive
same,outcome,[3],inactive
same,outcome,[4],inactive
same,outcome,[6],inactive
same,outcome,[5],inactive
CN(C)c1ccc(/C=C/c2ccc([N+](=O)[O-])cc2)cc1,outcome,[1],inactive
same,outcome,[2],inactive
same,outcome,[9],inactive
same,outcome,[7],inactive
CN=C(N)NC(=O)Nc1c(C)cccc1C,outcome,[1],inactive
same,outcome,[2],inactive
same,outcome,[9],inactive
same,outcome,[7],inactive
O=Cc1ccc(Cl)c(Cl)c1,outcome,[1],inactive
same,outcome,[2],inactive
same,outcome,[9],inactive
same,outcome,[7],inactive
CC(CNC(=O)c1cccnc1)NC(=O)c1cccnc1 (stereo not drawn),outcome,[1],inactive
same,outcome,[2],inactive
same,outcome,[9],inactive
CCC(=O)OC/C=C/c1ccccc1,outcome,[1],inactive
same,outcome,[2],inactive
same,outcome,[9],inactive
same,outcome,[7],inactive
same,outcome,[4],inactive
O=C1c2ccccc2S(=O)(=O)N1CCCCN1CCN(c2ncccn2)CC1,outcome,[1],inactive
same,outcome,[2],inactive
same,outcome,[3],inactive
same,outcome,[6],inactive
O=C(O)[C@@H]1C[C@H](CP(=O)(O)O)CCN1,outcome,[1],inactive
same,outcome,[2],inactive
same,outcome,[9],inactive
same,outcome,[7],inactive
same,outcome,[4],inactive
CC(=O)OCC(=O)[C@@]12OC3(CCCC3)O[C@@H]1C[C@H]1[C@@H]3CCC4=CC(=O)C=C[C@]4(C)[C@@]3(F)[C@@H](O)C[C@@]12C,outcome,[1],inactive
same,outcome,[2],inactive
same,outcome,[3],inactive
same,outcome,[5],inactive
COc1cc(-c2ccc(=O)[nH]n2)ccc1OC(F)F,outcome,[1],inactive
same,outcome,[2],inactive
same,outcome,[3],inactive
same,outcome,[6],inactive
same,outcome,[5],inactive
Cc1cc(O)cc2c1O[C@](C)(CCC[C@H](C)CCC[C@H](C)CCCC(C)C)CC2,outcome,[1],inactive
same,outcome,[2],inactive
same,outcome,[3],inactive
same,outcome,[6],inactive
same,outcome,[5],inactive
CCOc1ccc(O)cc1,outcome,[1],inactive
same,outcome,[2],inactive
same,outcome,[9],inactive
